The whole screen tested about 370,000 compounds, of which about 4,800 (1.3%) were called active. For the sample, actives were picked, then their nearest neighbours and some compounds at random. Values without a mark were called inactive.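 How the source made its calls: active means inhibition above about 21% made by adding two undisclosed values (limit read from the data); inactive means the rest.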

For this assay, the target named is Protein arginine N-methyltransferase 1 (Homo sapiens) (UniProt Q99873). Nature of the assay: PRMT1 methyltransferase inhibitors, primary screen, biochemical, fluorescence polarization (AID 652257). To be noted: recombinant PRMT1, activity-based probe fluorescence polarization; at 2.79 µM; stronger effect = higher value. On the technique in general: Polarisation of emitted light reports the rotation of a fluorescent probe.
Chain of Protein arginine N-methyltransferase 1 (Homo sapiens) (Q99873 whole entry, looked up): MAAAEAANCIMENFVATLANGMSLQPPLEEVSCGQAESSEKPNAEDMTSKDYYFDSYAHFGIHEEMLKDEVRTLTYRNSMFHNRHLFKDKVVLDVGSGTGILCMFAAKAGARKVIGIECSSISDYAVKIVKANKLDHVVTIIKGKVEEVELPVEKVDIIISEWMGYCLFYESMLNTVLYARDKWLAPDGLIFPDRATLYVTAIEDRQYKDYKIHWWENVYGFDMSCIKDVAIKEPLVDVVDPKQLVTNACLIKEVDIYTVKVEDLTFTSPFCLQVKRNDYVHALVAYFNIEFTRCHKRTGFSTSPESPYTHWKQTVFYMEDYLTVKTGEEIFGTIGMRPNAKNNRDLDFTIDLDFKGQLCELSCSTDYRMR
Regarding `CCCCN1CC(CO)Oc2cccc(F)c2S1(=O)=O` (stereo unspecified), the inhibition (usually the change of the read-out against control, counted positive when it falls) was -3.97%.
As for `Cc1ccc(N2C(=O)CC(Sc3ncn[nH]3)C2=O)cc1` (stereo unspecified), the inhibition was 85.1% (active).
In the case of `CCCCCCN1CCS(=O)(=O)N(Cc2ccc(C(F)(F)F)cc2)C(C(=O)OC)C1` (stereo unspecified), the inhibition was 0.07%.
In the case of `CCn1c(C(O)c2cc(OC)ccc2OC)nc2ccccc21` (stereo unspecified), the inhibition was -3.51%.
Take `CCOC(=O)C1=C(C)NC2=C(C(=O)CC(C)(C)C2)C1c1ccc2c(c1)OCO2` (stereo unspecified): the inhibition is -1.8%.
For `COc1ccc(CCN2C(=O)CC(N3CCC(C(N)=O)CC3)C2=O)cc1OC` (stereo unspecified), the inhibition is 39.3% (active).
Regarding `Cc1ccc(CN2CCCCC(NC(=O)C3CCCCC3)C2=O)cc1` (stereo unspecified), the inhibition was -3.29%.
Regarding `O=C(Nc1ccccc1)c1nnsc1S(=O)(=O)c1ccc(Cl)cc1`, the inhibition is 89.9% (active).
With `O=C(Nc1cccc(S(=O)(=O)N2CCOCC2)c1)C12CC3CC(CC(C3)C1)C2`, the inhibition is 2.62%.
For `COc1ccc(CN2C/C(=C/c3ccccc3)N3C(=O)C[C@@H](c4ccccc4)N=C23)c(OC)c1`, the inhibition is 0.52%.
For `CCOC(=O)C1(Cc2cccc(OC)c2)CCCN(C(=O)CCSC)C1` (stereo unspecified), the inhibition is 2.68%.
Consider `CN1[C@H](Cc2ccccc2)COc2cccc(N3CCSCC3)c2S1(=O)=O`, for which the inhibition is 6.45%.
Take `O=C(OCC(=O)N1CCCCCC1)c1cccc(Cl)c1Cl`: the inhibition is -1.11%.
In the case of `FC(F)(F)c1nc2ccccc2nc1N/N=C/c1ccc(Cl)cc1`, the inhibition was 66.9% (active).
The value for `CCOC(=O)N1CCN(C(=O)CSc2nnc(-c3c[nH]c4ccccc34)n2CCOC)CC1` was -1.98%; that for `CN1C(=O)c2cc(NS(C)(=O)=O)ccc2OC[C@@H]2O[C@@H](CC(=O)NCc3ccc(-c4ccccc4)cc3)CC[C@H]21` was -3.76%; that for `COc1ccc(C2CC(c3cccs3)=NN2c2nc(C)c(C(C)=O)s2)cc1OC` (stereo unspecified) was 0.1%.
`COc1ccc(C(=O)C(C)OC(=O)c2cccc(S(=O)(=O)Nc3c(C)n(C)n(-c4ccccc4)c3=O)c2)cc1` (stereo unspecified): the inhibition is -2.91%.
`Cc1nnc(SCC(=O)NC2CCCC2)s1`: the inhibition was -0.7%.
As for `C=CCN(C(=O)[C@@H](CCCC)[C@@H](O)c1ccc(Cl)cc1)c1ccccc1`, the inhibition is -0.47%.
The value for `CN1C2CCC1CC(NC(=O)c1ccc([N+](=O)[O-])cc1)C2` (stereo unspecified) was -4.9%; that for `N[C@@H](Cc1ccccc1)C(=O)N1CCC[C@@H]1C(=O)N1CCC2CCN(S(=O)(=O)c3ccccc3)CC21` (stereo partly specified) was 3.14%; that for `CN(CCO)c1ccc(/C=N/Nc2nncc3ccccc23)cc1` was -2.83%.
Take `CN=C(c1ccccc1)c1c(C)cccc1C`: the inhibition was -2.83%.
As to `CN(C)c1ccc(CNC(=O)CN2C(=O)COc3ccc(S(=O)(=O)N4CCCC4)cc32)cc1`, the inhibition is -4.13%.
Turning to `Cc1cc(NC(=O)CCN2CCN(Cc3ccccc3)CC2)ccc1Br`, the inhibition is 0.6%.
Under `N#Cc1c(N2CCCCC2)nc(N)c2c(N)nc(SCC(=O)O)cc12` stands 29.1% (active); under `O=S(=O)(O)c1cc2onnc2c2ccccc12`, 40.6% (active).
For `CCOc1ccc(CCNC(=O)COC(=O)C2CCN(c3ccc(C(F)(F)F)cn3)CC2)cc1OCC`, the inhibition is -0.97%.
Under `CSCCNC(=O)c1ccc2nc(Cc3ccccc3F)oc2c1` stands 3.93%; under `Cc1ccccc1CN1C[C@@H]2C[C@@H](c3ccc4nsnc4c3)N3CCC[C@@]23C1=O`, 1.62%; under `COC(=O)C1=C(C)NC(=S)NC1c1ccc(OC)cc1` (stereo unspecified), -3.18%.
On to `Cc1cc(NC(=O)C(C)SCC(=O)Nc2cccc(S(=O)(=O)N3CCCCCC3)c2)no1` (stereo unspecified), for which the inhibition was 71.1% (active).
Regarding `CCC(C(=O)NCc1cccnc1)n1nc(C)c2sc3ccccc3c2c1=O` (stereo unspecified), the inhibition is 3.72%.
As to `CCOC(=O)C(Sc1ncc(C#N)c(N)n1)C(C)C` (stereo unspecified), the inhibition is 33.5% (active).
`CCOC(=O)Nc1ccc(S(=O)(=O)N(C)C(C)C)cc1`: the inhibition was 1.03%.
In the case of `N#Cc1ccccc1S(=O)(=O)N1CCN(Cc2c(O)ccc3ccccc23)CC1`, the inhibition is 34.5% (active).
With `Cc1ccc(C(=O)OCC(=O)NC2CCCCCCC2)cc1C`, the inhibition is -2.13%.
As for `Cc1cc(NC(=O)c2ccccc2C)no1`, the inhibition was -1.67%.
With `Cc1cc(=O)[nH]c(SCC(=O)Nc2ccc(F)cc2F)n1`, the inhibition is -0.33%.
The value for `CNC(=S)NNC(=O)c1ccc(N(C)C)cc1` was -0.78%; that for `COC(=O)[C@H](C(C)C)N(CCc1cn(Cc2ccccc2)nn1)S(=O)(=O)c1ccc(F)cc1Br` was 0.27%.
For the compound `c1ccc(CN2CCC(N=C3NN=C(c4ccc5c(c4)OCCO5)CS3)CC2)cc1`, the inhibition was 27.6% (active).
Under `Cc1cccc(N2CCC(NCc3c(C(=O)N4CCCCC4)nc4c(C)cccn34)CC2)c1` stands 7.11%.
Regarding `COc1ccccc1Oc1ccc(N/C=C2/CCCC2=O)cc1`, the inhibition was -1.7%.
Take `C[C@H]1CCC/C=C/C(=O)c2c(O)cc(O)cc2CC(=O)O1`: the inhibition is 7.7%.
Turning to `CCOC(=O)[C@@]12CN(C(=O)OC(C)(C)C)CC=C1N(Cc1ccc(OC)cc1)C(=O)[C@H]2CC(=O)NCc1ccc(OC)c(OC)c1`, the inhibition was -3.24%.
Under `O=C(CN1CCN(c2cccc(Cl)c2)CC1)Nc1ccc(S(=O)(=O)N2CCOCC2)cc1` stands 1.21%.
Take `CCCCSc1[nH]c(=O)c(C(=O)OCC)cc1C#N`: the inhibition was 5.58%.
For `Cc1cccc(CS(=O)(=O)c2ncc(Cl)c(C(=O)Nc3ccc(F)cc3)n2)c1`, the inhibition is 31.4% (active).
As to `CC(C)(C)c1cc(CN2CCN(CCC#N)CC2)cc(C(C)(C)C)c1O`, the inhibition was 9%.
Under `Cc1ccc(Cn2cc(COC(=O)N(C)Cc3ccccc3)nn2)cc1` stands 0.99%; under `Cc1ccc(Cc2cnc(N)s2)o1`, 40.4% (active).
With `COc1cc(NC(=S)N2CCCC(C)C2)cc(OC)c1OC` (stereo unspecified), the inhibition was 5.72%.
The value for `C=CCN1[C@H](CC(C)C)COc2cccc(N3CCCC3)c2S1(=O)=O` was 11.6%; that for `CCNC(=O)CC1C(=O)N(c2ccc(F)cc2)C(=O)N1CCc1sccc1C` (stereo unspecified) was -2.07%; that for `CCOC(=O)C1=C(CSc2nnnn2C)N(C)C(=O)NC1c1ccccc1` (stereo unspecified) was -1.87%.
`COc1ccc(CCN2CNc3c(c(=O)n(C)c(=O)n3C)C2)cc1OC`: the inhibition was 5.09%.
Consider `COc1ccc(S(=O)(=O)N(C)C[C@@H]2Oc3ccc(NS(=O)(=O)c4cn(C)cn4)cc3C(=O)N([C@@H](C)CO)C[C@@H]2C)cc1`, for which the inhibition was 0.38%.
Consider `CCCC(=O)NC(Nc1ccccc1OC)C(Cl)(Cl)Cl` (stereo unspecified), for which the inhibition is 1.36%.
For the compound `COC(=O)[C@@]12CCCCC3=C1N(CCC3)C(=O)[C@H]2CC(=O)NCc1cccc2ccccc12`, the inhibition was 0.96%.
Take `O=C(O)C1CCN(S(=O)(=O)N2CCOCC2)CC1`: the inhibition was 0.67%.
On to `CN(C)c1ccc(C(CC(=O)O)C(=O)O)cc1` (stereo unspecified), for which the inhibition is 39.2% (active).
The value for `COC(=O)C1=C[C@@H](C(=O)OC)[C@@H]2C3=C(C(=O)[C@]2(C)NC(=O)c2ccccc2)[C@H](C)n2c(=O)n(C)c(=O)n2[C@@H]3C1` was 1.61%; that for `Cc1ccc(NCc2n[nH]c(=S)n2-c2ccccc2)cc1Cl` was 15.4%.
Turning to `Cc1ccc(Cn2cc(CN3[C@@H](CC(C)C)COc4ccc(Cl)cc4S3(=O)=O)nn2)cc1`, the inhibition is -3.14%.
Consider `O=C(NC(Cc1c[nH]c2ccccc12)C(=O)O)/C(=C/c1ccco1)NC(=O)c1ccccc1` (stereo unspecified), for which the inhibition was 25.5% (active).
For `O=C(COc1ccc(Cl)cc1[N+](=O)[O-])N1CCCCC1`, the inhibition is -4.9%.
Take `CN1C(=O)c2cccc3c(N)ccc(c23)C1=O`: the inhibition was 183% (active).
With `CCOC(=O)[C@@]12CCC3=C1N(CCC3)C(=O)[C@H](CC(=O)N1CCN(C(=O)c3ccco3)CC1)C2`, the inhibition was -2.33%.
`COc1ccc(OC)c(C(O)c2nc3ccccc3n2C)c1` (stereo unspecified): the inhibition is 5.63%.
The value for `O=C(OC12CCCN(C1)/C(=C/c1ccccc1)C2)c1ccco1` (stereo unspecified) was -3.75%.
Under `COc1cc2c(cc1OC)C(c1ccccc1Br)NC(=O)C2` (stereo unspecified) stands 4.47%.
Take `Cc1cc(C)nc(NC(=S)N2CCN(c3ccc(C(F)(F)F)cn3)CC2)c1`: the inhibition is 7.93%.
Under `CN1CCCc2nc(-c3ccccc3)ccc21` stands -1.81%.
For `CCOCCn1c(C(C)C)nc2ccccc21`, the inhibition was -1.59%.
In the case of `COc1cc(NC(=S)N2CCCC(C)C2)c(OC)cc1Cl` (stereo unspecified), the inhibition was 40.8% (active).
`CC(C)(C)NC(=O)C(c1cccnc1)N(C(=O)c1cnco1)c1ccc(C(C)(C)C)cc1` (stereo unspecified): the inhibition was 1.45%.
For `CCc1ccccc1NC(=S)Nc1cc(OC)c(NC(=O)C(C)C)cc1OC`, the inhibition was 22.1% (active).
Turning to `C#CCNC(=O)C[C@H]1C[C@@]2(C(=O)OC)C(=C[C@H](C(C)C)O[C@@H]2C2CC2)N(Cc2ccco2)C1=O`, the inhibition was -1.6%.
On to `Cn1c(=O)[nH]c(=O)c2c1[nH]c(=S)n2Cc1ccccc1`, for which the inhibition was 4.37%.
On to `C=CCn1c(=NC(=O)c2cccs2)sc2cc(NC(C)=O)ccc21`, for which the inhibition is 4.42%.
Under `O=C(Cn1cnc2ccccc21)N/N=C/c1ccco1` stands -1.39%.
Consider `CCOc1ccc(NC(=O)CSc2nc3c(c(=O)n2-c2ccccc2OC)SCC3)cc1`, for which the inhibition is 5.66%.
Consider `COC(=O)[C@@]12C[C@@H](CC(=O)NCCCCc3ccccc3)C(=O)N(CCc3ccc(OC)c(OC)c3)C1=CCC(C)(C)C2`, for which the inhibition was 3.69%.
Regarding `CC(=NNC(=S)N1CCCCCC1)c1ccccn1`, the inhibition was 25.4% (active).
For `C=CCSc1nnc(N2C(=O)C(O)=C(C(=O)c3ccco3)C2c2ccc(F)cc2)s1` (stereo unspecified), the inhibition is 14.8%.
In the case of `Cc1cc(=O)[nH]c2nnnn12`, the inhibition was -0.07%.
Under `O=C(NCCC1=CCCCC1)C1CCN(S(=O)(=O)c2ccc(Cl)s2)CC1` stands 2.95%; under `COc1ccccc1C(=O)NN1C(=O)C2C3C=CC(O3)C2C1=O` (stereo unspecified), 35.6% (active).
The value for `NC(=O)c1ncn([C@@H]2O[C@H](CNCc3cnc(N4CCOCC4)s3)[C@@H](O)[C@H]2O)n1` was -0.65%.

Values taken from PubChem BioAssay AID652257 (The Scripps Research Institute Molecular Screening Center, 2013).
